# Data: PubChem BioAssay (NCI)
# About 83,000 compounds went through this panel and 20% of them were active in at least one assay; those are over-represented in the sample as a whole.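 Interpretation: 100, growth as untreated; towards 0, rising growth inhibition; 0, no net growth; 0 to -100, cell death. Compounds scoring below 10 were considered active.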 Activity calls are given as the source filed them.
# Test system: NCI/ADR-RES ovarian
# Experiment: NCI-60 one-dose screen, 48 h (100 = growth as untreated, 0 = no growth, -100 = all killed)
# Conditions: 10 µM unless noted
row,Compound,growth
1,O=C1/C(=C/c2ccc(F)cc2)CN(C(=O)CCN2CCC(=NO)CC2)C/C1=C\c1ccc(F)cc1,12.5% (inactive)
2,CC/C=C\C[C@H](O)C/C=C1/C(=O)C=C[C@@H]1C/C=C\CCCC(N)=O,10.7% (inactive)
3,CC/C=C\C[C@H](F)C/C=C1/C(=O)C=C[C@@H]1C/C=C\CCCC(=O)OC,14.2% (inactive)
4,Nc1nc2c(c3ncccc13)C(c1ccc(Cl)c(Cl)c1)Cc1ncccc1-2 (stereo not drawn),4% (active)
5,Cn1c(=O)c2c(ncn2CC[N+](C)(C)C)n(C)c1=O,102% (inactive)
6,O=C(O)c1cccc2c1-c1ccccc1C2=O,100% (inactive)
7,CCOC(=O)C(C#N)C1CCCCC1 (stereo not drawn),98.5% (inactive)
8,CCCCNP1(NCCCC)=NP(NCCCC)(NCCCC)=NP(NCCCC)(NCCCC)=NP(NCCCC)(NCCCC)=N1,97.2% (inactive)
9,CC(=O)C1=C(O)C=C2Oc3c(C(=O)/C=C/c4cc(C(F)(F)F)cc(C(F)(F)F)c4)c(O)c(C)c(O)c3[C@]2(C)C1=O,-48.2% (active)
10,COc1ccc(OCC(=O)Nc2ccc(-c3nc4ccccc4s3)cc2C)cc1,85% (inactive)
11,CCCCCCCCCC(=O)Oc1ccc(/C(=C(/C)c2ccccc2)c2ccc(OCCN3CCCC3)cc2)cc1,28% (inactive)
12,COc1cccc(-c2nc3sccn3c2-c2ccnc(NCCCNS(=O)(=O)c3ccc(Cl)cc3)c2)c1,26.9% (inactive)
13,CC/C=C\C[C@H](O)C/C=C1/C(=O)C=C[C@@H]1C/C=C\CCCC(=O)NC,6.92% (active)
14,COc1cccc(/C=C\C(=O)c2ccccc2)c1,88% (inactive)
15,C=C1CC2(OC1=O)C(=O)Nc1ccccc12 (stereo not drawn),66.5% (inactive)
16,Cc1ccc2c(c1)C(=O)/C(=C/c1ccc(OCC(=O)c3ccccc3)cc1)O2,88.1% (inactive)
17,CCN(C(=O)CN1CCN(c2cc3c(cc2F)c(=O)c(C(=O)O)cn3C2CC2)CC1)c1nc(-c2ccc(OC)cc2)cs1,59.3% (inactive)
18,CS(CCCCN=C=S)=NC(=O)c1c(F)c(F)c(F)c(F)c1F (stereo not drawn),97.3% (inactive)
19,Cc1ccccc1CCO,101% (inactive)

row,Compound,growth
1,O=C(O)c1c([N+](=O)[O-])cnc2ccccc12,96.7% (inactive)
2,CC(=O)C1=C(O)C=C2Oc3c(C(=O)/C=C/c4cc(Cl)cc(Cl)c4)c(O)c(C)c(O)c3[C@]2(C)C1=O,-40.9% (active)
3,COc1cc(NC(N)=NCC(C)(C)COc2ccc(C(F)(F)F)cc2)cnc1C#N,70.2% (inactive)
4,CC1=CC(=O)CC(C)(C)[C@@]1(O)/C=C/[C@@H](C)O,95.6% (inactive)
5,OC(c1cc(-c2ccccc2)nc2ccc(Cl)cc12)C1CCCCN1 (stereo not drawn),68.5% (inactive)
6,CCC(=O)OCc1cccc(OC)c1,106% (inactive)
7,CCCCCCCCCCCCCC(=O)C(C)N (stereo not drawn),75.8% (inactive)
8,CC1=C(C)C(=O)OC([C@](C)(O)[C@]2(O)CC[C@@]3(O)[C@@H]4C[C@H]5O[C@]56CC=CC(=O)[C@]6(C)[C@H]4CC[C@]23COC(=O)c2ccc(C)o2)C1 (stereo partly drawn),14.5% (inactive)
9,C=C1CC[C@@H]2[C@](C)(COC(C)=O)[C@H](OC(C)=O)CC[C@@]2(C)[C@@H]1CC(Nc1ccc(S(=O)(=O)Nc2ccc(Cl)nn2)cc1)C1=CCOC1=O (stereo partly drawn),16.7% (inactive)
10,CC(C)[C@H]1COC(=O)N1[C@@H]1C(=O)N([C@@H](CCC(=O)N2CCN(C3CCCC3)CC2)C(=O)N[C@@H]2CCCc3ccccc32)[C@@H]1/C=C/c1cccc(Br)c1,53% (inactive)
11,Cc1cc(Cl)ccc1Nc1nc(C(F)(F)F)ccc1C(=O)N/N=C/c1ccc(F)cc1,10.5% (inactive)
12,Cn1c(=O)c2[nH]c(C(O)C(O)C(O)C(O)CO)nc2n(C)c1=O (stereo not drawn),100% (inactive)
13,C(=N\Nc1ccccn1)/c1ccccn1,-9.79% (active)
14,COc1cccc(-c2cn3c(ccc4ccccc43)n2)c1,15% (inactive)
15,COc1ccc2c(c1)C(=O)/C(=C/c1cccc(OCC(=O)Nc3nc4c(s3)CCCC4)c1)O2,10.4% (inactive)
16,c1ccc(-c2nc(N3CCOCC3)c3c4c(sc3n2)CCCCC4)nc1,27.3% (inactive)
17,COc1ccc(-c2cn3c(ccc4ccccc43)n2)cc1,96.3% (inactive)
18,COc1cc(OC)c(/C=C/C(=O)c2c(OC)cc(OC)cc2OC)c(OC)c1,12.3% (inactive)
19,COc1ccc(-c2cc(-c3ccc(N(C)C)cc3)nc(NC(=O)c3ccncc3)n2)cc1,96.6% (inactive)
